Data taken from PubChem BioAssay AID2677 (National Center for Advancing Translational Sciences (NCATS), 2010).
The list shows a part of the results. Inconclusive results are not listed. The source made the active and inactive calls. Calls come from the whole dose curve; as a rule, active = well fitted inhibition curve with a large enough effect; inconclusive = small, poorly fitted or top-dose-only effect; inactive = no such curve, though single readings can be large or run the other way.

molecular target: Lysine-specific demethylase 4E (Homo sapiens) (UniProt B2RXH2); test: Confirmation qHTS Assay for Inhibitors of Human Jumonji Domain Containing 2E (JMJD2E); conditions: Recombinant JMJD2E, FDH-coupled NADH fluorescence (FDH is formaldehyde dehydrogenase)
Source text: The fine interplay among methylation states of several lysine residues on the tails of histone proteins is a major determinant of the transcriptional state of the associated DNA coding regions and is commonly referred to as the histone code. Histone lysine demethylases catalyze the removal of methyl groups from methylated lysine sidechains on histones H3 and H4, thus antagonizing the reactions catalyzed by histone lysine methyltransferases. […] In search for novel inhibitors of JMJD2E demethylase, a member of the largest set of histone demethylases belonging to the Fe(II) and 2-oxoglutarate oxygenase (2OG) superfamily, we performed a quantitative high-throughput screen (Inglese 2006) by using an assay which utilizes a trimethylated peptide substrate corresponding to a fragment of histone H3 (sequence ARKme3STGGK) with detection of the formaldehyde co-product in real time by a formaldehyde dehydrogenase (FDH) coupled reaction. FDH catalyzes oxidation of formaldehyde to formic acid with the concomitant reduction of the non-fluorescent beta-nicotinamide adenine dinucleotide hydrate (NAD+) cofactor to the fluorescent NADH co-product. References: Inglese, J., Auld, D., Jadhav, A., Johnson, R., Simeonov, A., Yasgar, A., Zheng, W. and Austin, C. Proc Natl Acad Sci USA 2006, 103, 11473-11478. N. R. Rose, S. S. Ng, J. Mecinovic, B. M. Lienard, S. H. Bello, Z. Sun, M. A. McDonough, U. Oppermann and C. J. Schofield, J Med Chem, 2008, 51, 7053-7056. Sakurai, M., Rose, N., Schultz, L., Quinn, A., Jadhav, A., Ng, S., Oppermann, U., Schofield, C.J. and Simeonov, A. Mol BioSystems 2009, in press. S. Michael, D. Auld, C. Klumpp, A. Jadhav, W. Zheng, N. Thorne, C. Austin, J. Inglese and A. Simeonov, Assay Drug Dev Technol, 2008, 6, 637-657. Assay Provider: Structural Genomics Consortium [SGC] Screening Center PI: Austin, C.P. Screening Center: NIH Chemical Genomics Center [NCGC]
Reagents and Controls: Ferrous ammonium sulfate, (+)-sodium L-ascorbate, beta-nicotinamide adenine dinucleotide hydrate (NAD+), Tween-20, formaldehyde dehydrogenase from P. putida (FDH), and disodium 2-oxoglutarate were from Sigma (St. Louis, MO). Black solid-bottom 384-well or 1,536-well assay plates were from Greiner Bio-One (Monroe, NC). Enzyme was supplied by Prof. Udo Oppermann, SGC-Oxford. […] The trimethylated histone peptide substrate ARK(me3)STGGK was synthesized and HPLC-purified by the Tufts University Core Facility (Boston, MA). Substrate solution (Sakurai 2009) contained 50 uM ARK(me3)STGGK, 0.00025 U/uL FDH, 50 uM 2-oxoglutarate, 250 uM NAD+, 1 mM ascorbate, and 10 uM ferrous ammonium sulfate. Controls and plate map: Buffer (150 mM HEPES pH 7.5 containing 0.01% Tween-20) in columns 3 and 4 as negative control (no enzyme) and 100 nM JMJD2E final concentration in columns 1,2, and 5-48. Assay Steps: Enzyme and buffer solutions (3 uL) were dispensed into a 1,536-well Greiner black solid-bottom assay plate. The library compounds (23 nL) were transferred using a Kalypsys pintool equipped with 1,536-pin array. The plate was incubated at room temperature (15 min), and then a 1 uL aliquot of substrate solution was added to initiate the reaction. The plate was transferred to ViewLux imager where an initial reading using standard UV optics (Ex 340 nm, Em 450 nm) was obtained. The plate was then removed from the reader, incubated for 30 minutes at room temperature, and returned to the reader for a second fluorescence reading. A fully automated robotic screening system (Kalypsys Inc, San diego, CA) was used to perform the above steps as described previously (Michael 2008). Compound plates containing DMSO as a vehicle-only control were included at regular interval throughout the screen to monitor any systematic trend in the assay signal associated with reagent dispenser variation or decreases in enzyme specific activity. For activity calculations, percent values were computed as the difference in fluorescence intensity between last and first time points. […]

Chain of Lysine-specific demethylase 4E (Homo sapiens) (B2RXH2 1-337 limits assumed): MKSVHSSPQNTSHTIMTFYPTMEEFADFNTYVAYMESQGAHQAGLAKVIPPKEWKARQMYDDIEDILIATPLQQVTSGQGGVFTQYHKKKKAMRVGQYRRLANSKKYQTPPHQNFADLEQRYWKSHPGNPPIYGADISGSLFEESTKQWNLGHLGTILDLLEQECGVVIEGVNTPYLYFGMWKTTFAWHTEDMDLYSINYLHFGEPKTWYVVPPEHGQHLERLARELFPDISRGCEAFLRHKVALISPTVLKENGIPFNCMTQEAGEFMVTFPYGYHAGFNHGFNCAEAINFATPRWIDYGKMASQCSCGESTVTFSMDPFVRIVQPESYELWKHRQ

Potency, active:
Nc1ccc(Nc2cc(O)c3ncccc3c2)cc1 28.2 µM
Oc1ccc(/C=C/c2c(F)cccc2F)c2cccnc12 9.13 µM
Oc1cccc2cc(-c3ccncc3)cnc12 18.2 µM
Oc1c(CN2CCCC2)cc(COCc2ccccc2)c2cccnc12 5.01 µM
Cc1ccc(N2C(=O)CC(Sc3ncn[nH]3)C2=O)cc1 (stereo unspecified) 5.01 µM
O=C1CC(Sc2ncn[nH]2)C(=O)N1c1ccccc1 (stereo unspecified) 7.08 µM
